# Biological target: GNAQ
# Experiment: pooled miR-30 sensor sort-seq; sequence = guide strand
# Conditions: shRNA
# Further: reference of the scale not given here.
row,Sequence,sensor-assay potency score (higher = more potent)
1,TTGATAAACGTACTCTTGCCAC,-0.533
2,TTGAGTGTGTCCATGGCTCTGA,0.188
3,TCGTCTATCATAGCATTCCTGG,-1.02
4,ATAATTGATATTCTCGTCGTCT,0.0326
5,TACTCTTGCCACTCTCTCCTGT,0.305
6,TTGTGCATGAGCCTTATTGTGC,-1.26
7,TCGAACTCTAAGCACATCTTGT,-0.759

# Biological target: GNAT1
# Experiment: as above
# Conditions: shRNA
row,Sequence,sensor-assay potency score (higher = more potent)
1,TGCACCTTGATGTAGTTGCCGG,-1.2
2,TTTGACGTTCTGCGTGTCGGTG,-0.514
3,TTCGTCGTCCTCCACTAGCACC,-1.74
4,TTGACGTTCTGCGTGTCGGTGG,0.245
5,TAGCGGTGGTTGCAGATGCTGT,-1.65
6,TTCTTTTCCAGCTCCCTGGAGT,-0.257
7,TTGAGTGTGGTCATGGCGCGTA,-0.473
8,TAATCTTCATCTGCTTGACGAT,-0.376
9,TAGATCTCCTTCACGTCGCGCC,-0.148
10,TTGGGTCCATCGTAGTCCGGGA,-0.616
11,TAGTCCGGGAAACAGATGCTGA,-1.24
12,TCCTTGATGATGATGTCGGTGA,-1.08

# Biological target: GNLY
# Experiment: as above
# Conditions: shRNA
row,Sequence,sensor-assay potency score (higher = more potent)
1,TTGGAAACACTTCTCTGGGTGG,-0.134
2,TTTGGTCAACAGGTCACCCTGG,0.282
3,TTGGACTATCGTCAGACAGGTC,-0.895
4,ATTGGAAACACTTCTCTGGGTG,0.184
5,TTTCTCCTCATCACGCAGGTGG,-0.588
6,TTCAGTTTTTGGACTATCGTCA,0.462
7,TTGGTCAACAGGTCACCCTGGG,-0.135
8,TTTTGGTCAACAGGTCACCCTG,-1.53
9,TTGCCAGGTCGTAGTACTCAGG,-1.35
10,TTTTGGACTATCGTCAGACAGG,-1.31
11,TATACACAACCTGAGGTCCTCA,-0.844
12,ACTATCGTCAGACAGGTCCTGT,-0.334

# Biological target: GOLGA1
# Experiment: as above
# Conditions: shRNA
row,Sequence,sensor-assay potency score (higher = more potent)
1,TTGAGTTTCAGCAGTGACCTTT,0.403
2,TTCGAAGAGCTCATTATCGGGT,0.0609
3,TTAAGTCTGATGACATCTGATT,-1.11
4,TTATCTTCTGCAAGTTTCGGAC,-0.221
5,TTTATCTTCTGCAAGTTTCGGA,0.43
6,TGATCTTACTTTCTGCACCTGT,-0.0709
7,TTCTAATGCAATTTCAAGCTTC,0.23
8,TATAGTAGTGAAGAACTTCAGC,-0.313
9,TATCACATGATCTCTCTGCTCT,0.568

# Source: the OligoGym collection
